High-throughput results as filed in PubChem BioAssay.
Hits are enriched below; roughly 0.92% of the tested compounds scored in any of these assays.
MEP2-GFP yeast: alters MEP2-GFP fluorescence in TOR pathway yeast screen; S. cerevisiae MEP2-GFP strain, flow cytometry GFP, 3 h; 100% = DMSO control level; GFP response vs DMSO, % at 10 µM; hit rate 0.51% among 330,000;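 active = GFP response versus DMSO above a set limit, roughly screen mean plus 3 SD, cut at about 180% in these data; inconclusive = fewer than 70 cells counted for a yeast strain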;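 also: median GFP fluorescence of the barcode-gated MEP2-GFP cells per well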
RPL19A TOR yeast: alters RPL19A-GFP fluorescence in TOR pathway yeast screen. S. cerevisiae RPL19A-GFP strain, flow cytometry, 3 h; active compounds read low. percent response vs DMSO, % at 10 µM. hit rate 0.3% among 330,000;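 active = percent response vs DMSO below 50%; inconclusive = fewer than 70 events counted for the yeast strain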;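 also: median channel GFP fluorescence of the barcoded RPL19A-GFP strain; lower means less RPL19A-GFP as with rapamycin TOR inhibition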
CIT2-GFP yeast: yeast TOR pathway CIT2-GFP modulation | S. cerevisiae CIT2-GFP strain, flow cytometry, 3 h; 100 means same as DMSO wells | GFP response vs DMSO, % at 10 µM | hit rate 0.065% among 320,000;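 active = GFP response relative to DMSO above a set limit, near the screen mean plus 3 SD, cut at about 150% in these data; inconclusive = Fewer than 70 cells measured for a yeast strain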;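 also: ratio of well median GFP fluorescence to mean of DMSO wells on the plate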
AGP1-GFP MLPCN: modulators of TOR pathway AGP1-GFP in S. cerevisiae; hit rate 0.02% among 320,000; GFP response vs DMSO, % at 10 µM; S. cerevisiae AGP1-GFP multiplex flow cytometry, 3 h; GFP as percent of DMSO wells;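 active = GFP response relative to DMSO above a set limit, near screen average plus 3 SD, cut at about 150% in these data; inconclusive = fewer than 70 cells counted for the yeast strain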;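 also: median GFP channel fluorescence of the gated AGP1 strain per well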
LAP4 TOR yeast: yeast TOR pathway LAP4-GFP modulation; S. cerevisiae LAP4-GFP multiplex, flow cytometry GFP, 3 h; median GFP as percent of DMSO wells; hit rate 0.34% among 320,000; AID 2023; GFP response vs DMSO, % at 10 µM;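 active = GFP response vs DMSO above a set limit, about the screen mean plus 3 SD, cut at about 150% in these data; inconclusive = under 70 cell events counted for the yeast strain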
Large screens that a line does not name were inactive; [ ] = another dose, or the depositor's remark.

CCOc1ccc(-c2c(C(=O)N/N=C/c3cccnc3)nnn2-c2nonc2N)cc1	none
Cc1ccc(NC(=O)c2cc(-n3cnnc3)ccc2Cl)cc1	none
OCCCc1nc2n(n1)C(c1ccccc1)C=C(c1ccccc1)N2 (stereo not given)	none
COc1ccccc1OCc1cc(C(=O)N2CCN(C)C(c3ccccc3)C2)no1 (stereo not given)	none
O=S1(=O)N=C2CCCCCN2C(c2ccc(F)cc2)N1 (stereo not given)	MEP2-GFP yeast 192[may fluoresce violet], RPL19A TOR yeast 17[may fluoresce violet], CIT2-GFP yeast inconclusive, AGP1-GFP MLPCN inconclusive
CCOc1cc(/C=N/NC(=O)c2ccc(N(C)S(=O)(=O)c3ccccc3)cc2)ccc1OC	MEP2-GFP yeast 515.3[may fluoresce violet], CIT2-GFP yeast inconclusive
O=C(COC(=O)c1cccc(S(=O)(=O)N2CCOCC2)c1)c1ccccc1	MEP2-GFP yeast 308[may fluoresce violet], CIT2-GFP yeast inconclusive
Cc1ccc(NC(=O)C/C(N)=N/OC(=O)Nc2cccc(Cl)c2)cc1	none
O=C(OCc1ccc(F)cc1)c1ccc2c(c1)-c1ccccc1C2=O	MEP2-GFP yeast 263.1[may fluoresce violet], RPL19A TOR yeast 43.3[may fluoresce violet], CIT2-GFP yeast inconclusive (no result: AGP1-GFP MLPCN)
O=C(CN1C(=O)S/C(=C\c2ccc(F)cc2)C1=O)NCCCn1ccnc1	RPL19A TOR yeast 18[may fluoresce violet], CIT2-GFP yeast inconclusive
CCOC(=O)C1=C(Cc2ccc(F)cc2)C(=O)c2ccccc2C1=O	LAP4 TOR yeast 155.1
CS(=O)(=O)Cc1cccc(C(=O)NN(c2ccccc2)c2ccccc2)c1	none
Cc1nc(Nc2cnc(/C=C/c3cc(C(=O)Nc4cccc(C(F)(F)F)c4)ccc3C)cn2)cc(N2CCNCC2)n1	MEP2-GFP yeast 198[may fluoresce violet], RPL19A TOR yeast 45[may fluoresce violet], CIT2-GFP yeast inconclusive
O=C(NCc1ccc(F)cc1)c1cnn2ccccc12	none
CC(CCc1ccccc1)NCC(O)COc1ccccc1 (stereo not given)	none
Cc1nn(Cc2c(Cl)cccc2Cl)c(C)c1NC(=O)c1sc2ccccc2c1Cl	MEP2-GFP yeast 192
COC(=O)c1sc(N)c(C(=O)OC)c1COC(=O)C12CC3CC(CC(O)(C3)C1)C2	MEP2-GFP yeast 249[may fluoresce violet], CIT2-GFP yeast inconclusive
O=C(NC(=S)NNC(=O)c1ccco1)c1ccccc1	LAP4 TOR yeast 151[may fluoresce green]
CCn1c(CCl)nc2cc(S(=O)(=O)N3CCOCC3)ccc21	none
CCN1/C(=C/C=C/C=C/c2sc3ccccc3[n+]2CC)Sc2ccccc21	MEP2-GFP yeast 265[may fluoresce red], RPL19A TOR yeast inconclusive, LAP4 TOR yeast inconclusive
Cc1ccccc1C(=O)N1CCC(C(=O)NN2C(=O)NC3(CCCCC3)C2=O)CC1	none
C#CCOCCOCCOCCNc1nc(N2CCN(C(=O)CCCCCCCCCCNC(=O)[C@H](CCCCN)n3cc(C[C@@H](C)CC)nn3)CC2)nc(N2CCN(C(=O)CCCCCCCCCCNC(=O)[C@H](CCCCN)n3cc(C[C@@H](C)CC)nn3)CC2)n1	LAP4 TOR yeast 215.7
CCN1CCN(CCCNC(=O)C2CCCN(c3nnc(-n4cccc4)s3)C2)CC1 (stereo not given)	MEP2-GFP yeast 393[may fluoresce violet], RPL19A TOR yeast 43[may fluoresce violet], CIT2-GFP yeast inconclusive, AGP1-GFP MLPCN inconclusive
COCCNC(=O)c1ccc(Cl)c(Cl)c1	MEP2-GFP yeast 286, CIT2-GFP yeast 183, LAP4 TOR yeast 215
CCCCCn1c(=N)c(S(=O)(=O)c2ccc(Cl)cc2)cc2c(=O)n3cccc(C)c3nc21	MEP2-GFP yeast 297.0[may fluoresce violet], CIT2-GFP yeast inconclusive, AGP1-GFP MLPCN inconclusive
COc1ccccc1N1CCN(CC(O)c2ccccc2)CC1 (stereo not given)	MEP2-GFP yeast 290.2[may fluoresce violet], RPL19A TOR yeast 46.0[may fluoresce violet], CIT2-GFP yeast inconclusive, AGP1-GFP MLPCN inconclusive
O=C(OC1CCOC1=O)c1ccc(S(=O)(=O)N2CCCCCC2)cc1 (stereo not given)	MEP2-GFP yeast 178[may fluoresce violet], CIT2-GFP yeast inconclusive, AGP1-GFP MLPCN inconclusive
Cn1ccc(NC(=O)c2ccc(Cl)cc2Cl)n1	none
CCOc1ccc(S(=O)(=O)N2CCOCC2)cc1NC(=O)CSC(=S)N1CCCC1	none
O=C(Nc1nnc(Cc2ccccc2)s1)C1CCN(C(=O)c2ccco2)CC1	none
